Screens: PubChem, National Center for Advancing Translational Sciences (NCATS)
Sampled rows, rich in hits. Any-hit rate of the full collection: about 21%.
VP16 counter: inhibits Gal4-VP16 luciferase reporter, ROR gamma counter-screen; Drosophila S2 Gal4-VP16 UAS-luciferase, luminescence, 20 h; Potency, µM (doses to about 53.6 µM), for inactives: at the top dose activity, negative = inhibition, usual class: inhibitors; AID 2546; actives 3.5% (n = 310,000);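 further: Gal4-VP16 expression switched on by copper sulfate through the metallothionein promoter; potency means the concentration at half of the fitted maximal effect; nearly all actives have a fitted effect of over 50% in size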
IL1B secr inh: inflammasome signaling inhibition, IL-1 beta readout; AID 743279; THP-1 LPS/ATP IL-1B secretion, AlphaLISA, 16 h; hits give low values; actives 4.7% (n = 360,000); activity change, % at 57.5 µM; in the data active means activity change below about -50%; inconclusive means mostly about -30% to -49%
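THP-1 cells pretreated 1 hr with compounds (up to 57.5 uM final), then stimulated with LPS (250 ng/mL final) plus ATP (1.25 mM final); secreted IL-1B measured by AlphaLISA after 16 hr, decreased signal indicating inhibition.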
RORgamma inh: inhibitors of mouse ROR gamma transcriptional activity; actives 5.4% (n = 310,000); Potency, µM (top dose mostly 53.6 µM), inactives show at the top dose activity change, negative = inhibition, most hits filed as inhibitors; P51450; Drosophila S2 Gal4-RORgamma UAS-luciferase reporter, 20 h; AID 2551; further: potency means the concentration at half of the fitted maximal effect; nearly all actives have a fitted effect of over 60% in size
Target sequence (P51450 whole entry, looked up, the tested form may be a part): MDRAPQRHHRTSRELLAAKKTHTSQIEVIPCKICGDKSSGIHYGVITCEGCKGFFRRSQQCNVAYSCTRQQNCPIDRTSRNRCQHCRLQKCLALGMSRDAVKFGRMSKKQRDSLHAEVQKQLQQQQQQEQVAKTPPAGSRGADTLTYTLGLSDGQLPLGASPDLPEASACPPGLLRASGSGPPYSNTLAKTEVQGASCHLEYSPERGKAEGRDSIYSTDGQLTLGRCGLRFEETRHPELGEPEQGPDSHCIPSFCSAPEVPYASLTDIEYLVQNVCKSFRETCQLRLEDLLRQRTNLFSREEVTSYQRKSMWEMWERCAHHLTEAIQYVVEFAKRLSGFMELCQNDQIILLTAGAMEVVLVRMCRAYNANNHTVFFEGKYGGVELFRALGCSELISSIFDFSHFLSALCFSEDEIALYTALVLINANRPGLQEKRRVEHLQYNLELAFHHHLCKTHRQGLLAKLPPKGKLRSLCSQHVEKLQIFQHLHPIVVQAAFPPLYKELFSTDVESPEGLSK
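Using a luciferase readout, inhibitors were identified by reduced reporter activity in Drosophila cells coexpressing a copper-inducible Gal4–ROR gamma fusion and UAS-driven Photinus luciferase, incubated 20 hr after 700 uM copper sulfate.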
DT40 TDP1 CPT: growth inhibition of DT40 Tdp1-/-;hTDP1 cells with camptothecin (screen for TDP1 inhibitors); chicken DT40 Tdp1-/-;hTDP1 cells + 20 nM CPT, ATP luminescence, 48 h; Potency, µM (top dose mostly 46.2 µM), inactives show at the highest dose activity change, negative = growth inhibition, actives largely listed as inhibitors; actives 12% (n = 420,000); further: potency means the concentration at half of the fitted maximal effect; nearly all actives have a fitted effect of over 55% in size
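Cell growth measured by CellTiter-Glo luminescence after a minimum 48 h, 37 C compound exposure with 20 nM CPT in Tdp1-knockout DT40 cells stably expressing hTDP1, seeded 400/well; qHTS titration format.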
DT40 TDP1 no CPT: qHTS for Inhibitors of human tyrosyl-DNA phosphodiesterase 1 (TDP1): qHTS in cells in absence of CPT. actives 15% (n = 420,000). DT40 Tdp1-/- hTDP1 cells, no CPT, ATP luminescence, 48 h. AID 686978, 2013. Potency, µM (series often up to 46.2 µM), for the others: top-dose activity change, negative = growth inhibition, actives largely listed as inhibitors; further: potency means the concentration at half of the fitted maximal effect; nearly all actives have a fitted effect of over 55% in size
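Chicken DT40 Tdp1-/- cells stably complemented with human TDP1 were seeded at 400 cells/well with DMSO in place of 20 nM camptothecin. After compound pinning, cells grew at least 48 hr at 37 °C; viability read by CellTiter-Glo luminescence.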
ELG1 DNA repair: blocks ELG1-dependent DNA repair in HEK293T cells; Potency, µM (top dose mostly 46.1 µM), inactives show top-dose activity change, negative = inhibition, most hits filed as inhibitors; HEK293T ELG1-luciferase reporter, luminescence, 16 h; DNA damage induced by 5-fluorouridine; actives 2.3% (n = 330,000); AID 504467; further: potency means the concentration at half of the fitted maximal effect; nearly all actives have a fitted effect of over 55% in size
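Overnight (16 hr) co-exposure of 2,000 cells/well to 5-fluorouridine and compound at 37 °C preceded detection. Luciferase was quantified via ONE-Glo luminescence; loss of signal denotes inhibition.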
* hit, by the source's call; ? = inconclusive; nt = no result given; [ ] = remark or other dose. Unless noted, the call rests on the fitted dose curve; in most records, active means well fitted curve in the direction sought with a large enough effect; inconclusive means small, poorly fitted or top-dose-only effect, or another doubt; inactive means no such curve, though single readings can be large; an effect the other way counts as inactive or inconclusive. On the % scale 0 is the no-effect control and ±100 the full control effect.

SMILES	VP16 counter	IL1B secr inh	RORgamma inh	DT40 TDP1 CPT	DT40 TDP1 no CPT	ELG1 DNA repair
Cn1c(CN2CCCC2)nc2cc(NC(=O)COc3ccc(Cl)cc3)ccc21	7%	-68*	-38%	?	?	-14%
Cc1cccc2cc(C#N)c(NCCNC(=O)c3ccccc3)nc12	nt	-26	nt	6%	?	nt
CC1=C(C(=O)N(C(C)C)C(C)C)CC(CC(=O)NCc2ccco2)C(=O)N1Cc1ccc(C(C)(C)C)cc1 (stereo unspecified)	nt	-23	nt	21µM*	16µM*	nt
CCN(CC)CCN1c2ccccc2Sc2ccc3ccccc3c21	-11%	-74*	17%	-17%	16µM*	-1%
CC(=O)c1ccc(NC(=O)C2CCCN(C(=O)c3ccc(Cl)cc3)C2)cc1 (stereo unspecified)	8%	13	22%	26µM*	21µM*	1%
Cc1ccc(-n2nc(C)c(C3(O)C(=O)N(C(C)C)c4ccccc43)c2N)cc1 (stereo unspecified)	-9%	8	-7%	10µM*	12µM*	2%
CCN(C1CCCCC1)S(=O)(=O)c1ccc(-n2cnnn2)c(C)c1	-9%	7	5%	21%	-15%	7%
CCc1ccc2c(c1)NC(c1ccc(C)cc1)=NC(c1cccs1)=N2	nt	nt	nt	?	26µM*	nt
COc1ccc(CNC(=O)C/C(C)=N/NC(=O)COc2ccc(C)cc2Br)cc1	-11%	57	-29%	2.3µM*	3.7µM*	13%
CCC(=O)N1CCc2cc(Br)cc(S(=O)(=O)CCC(=O)NCCc3ccc(Cl)cc3)c21	nt	nt	nt	-27%	?	nt
O=Cc1cnc2ccccc2c1-c1ccccc1	-3%	33	17%	?	23µM*	-4%
Cc1ccc(Nc2nc(N)c(C#N)c(CC#N)c2C#N)cc1	5%	-97*	20%	-15%	2%	8%
CCn1c(=N)c(C(=O)NC)cc2c(=O)n3cccc(C)c3nc21	-3%	-21	-22%	?	16µM*	-12%
CCN1C(=NCCCOC(C)C)N[C@@H](CCc2ccccc2)[C@H](C(=O)NCCCOC(C)C)[C@H]1C	-7%	-58*	?	1.8µM*	1.6µM*	?
Cc1cc(C)cc(OCC(=O)OC/C(O)=C(\C#N)c2nc3ccccc3[nH]2)c1	16µM*	-98*	13µM*	?	21µM*	?
O=C(OCc1cc(=O)n2cc(Br)ccc2n1)c1ccc(Cl)c(S(=O)(=O)NCc2ccccc2)c1	-21%	24	?	?	?	?
Cc1cccc(-c2nc3c4ccccc4n(Cc4cccc(Cl)c4)c(=O)n3n2)c1	nt	nt	nt	21µM*	10µM*	nt
CCCCNC(=S)NNC(=O)CCn1nc(C)c(Br)c1C	2.8µM*	7	0.63µM*	6.3µM*	5.6µM*	-10%
Cc1cc2c(cc1S(=O)(=O)N(C)C1CCCCC1)OCC(=O)N2	4%	36	0%	?	23µM*	?
O=C(Nc1cc(S(=O)(=O)N2CCCC2)ccc1OCC(F)(F)F)c1ccncc1	nt	10	nt	-9%	-20%	nt
Cc1ccc(S(=O)(=O)Nc2ccccc2C=NNC(=O)c2ccncc2)cc1	nt	15	nt	-26%	?	nt
OC(c1ccc2c(c1)CN(Cc1ccc3nsnc3c1)CCO2)C1CCCCC1 (stereo unspecified)	nt	nt	nt	5%	-4%	nt
CCNC(=O)c1ccccc1NC(=O)c1cccc(S(=O)(=O)N2CCC(C)CC2)c1	-12%	-4	22%	?	15µM*	?
CCc1cccc2c(-c3ccccc3)nc(SCC(=O)Nc3ccc(OC)cc3)nc12	nt	nt	nt	-11%	5%	nt
Cc1ccc(C)n1-c1c(C(=O)NCCCN2CCN(c3ccc(F)cc3)CC2)sc2ncccc12	nt	nt	nt	21µM*	?	nt
SMILES	VP16 counter	IL1B secr inh	RORgamma inh	DT40 TDP1 CPT	DT40 TDP1 no CPT	ELG1 DNA repair
CC(=O)c1ccc(NC(=O)CC(c2cccs2)N2Cc3ccccc3C2=O)cc1 (stereo unspecified)	nt	nt	nt	-24%	?	nt
CCOc1cc(-c2c(C#N)c(N)nc3c2CCc2ccccc2-3)ccc1O	-29%	-17	42%	18µM*	15µM*	-21%
CCCCC/C=C\C/C=C\C/C=C\CCCCC(=O)NC(C)C(=O)O (stereo unspecified)	-3%	nt	1%	nt	nt	nt
COc1ccccc1NS(=O)(=O)c1cc(C(=O)N2CCN(C/C=C/c3ccccc3)CC2)ccc1C	24%	-8	7%	?	?	3%
CCOC(=O)C1CCN(Cc2cnc(NC(=O)OC)s2)CC1	-4%	18	0%	-8%	8%	15%
Fc1ccc(-c2cn3cc(Cc4ccc(Cl)cc4)sc3n2)cc1	nt	nt	nt	-8%	-23%	nt
